# Results reported in PubChem BioAssay (NCATS).
# A number with no mark means an inactive call. Where a call stands in place of a potency, no number is given. The source made the active and inactive calls. Calls come from the whole dose curve; as a rule, active = well fitted inhibition curve with a large enough effect; inconclusive = small, poorly fitted or top-dose-only effect; inactive = flat fitted curve, though single readings scatter. Where a SMILES comes first, the peptide text is derived from it.
# Target: Luciferin 4-monooxygenase (Photinus pyralis) (UniProt P08659)
# Assay: Primary firefly luciferase (FLuc) qHTS assay for identification of artifact compounds. (AID 1845220); note: nearly all actives have a fitted effect of over 60% in size
# Details: purified firefly luciferase, luminescence, 5 min; series mostly up to 54.1 µM
# How it was run: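 qHTS, 15 min compound preincubation with substrate (10 uM luciferin, 10 uM ATP) at RT, then 10 nM FLuc; 5 min; luminescence; % inhibition vs no-enzyme/DMSO controls, 4-parameter Hill fit.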
Molecule,Potency,outcome,"activity change, negative = inhibition"
CC[C@@H]1C(=O)O[C@]23C=C[C@@H]4C(C(=O)OC)=CO[C@H](O[C@@H]12)[C@@H]43,inactive,–,–
C=C1CC[C@]2(C(=O)O[C@@H]3O[C@H](CO)[C@@H](O)[C@H](O)[C@H]3O)CC[C@]3(C)C(=CCC4[C@@]5(C)C[C@H](O)[C@@H](O[C@@H]6O[C@H](C(=O)O)[C@@H](O)[C@H](O)[C@H]6O)[C@](C)(C=O)C5CC[C@]43C)C2C1 (some centres undefined),–,inactive [at 11.6 µM],–
C[C@@H]1O[C@@H](O[C@H]2[C@H](O)[C@@H](O)[C@H](OC(=O)[C@]34CCC(C)(C)C[C@H]3C3=CCC5[C@@]6(C)CC[C@H](O[C@@H]7O[C@H](C(=O)O)[C@@H](O)[C@H](O)[C@H]7O)C(C)(C)C6CC[C@@]5(C)[C@]3(C)CC4)O[C@@H]2CO)[C@H](O)[C@H](O)[C@H]1O (some centres undefined),–,–,-16.1% [at 11.6 µM]
CC(=O)C1CCC(=O)N1Cc1ccccc1 (centres undefined),inactive,–,–
H-DPPDPDRFYGMM-NH2,inactive,–,–
C[C@@H]1O[C@@H](O[C@H]2[C@H](O)[C@@H](O)[C@H](OC[C@H]3O[C@@H](OC(=O)[C@]45CCC(C)(C)C[C@H]4C4=CCC6[C@@]7(C)C[C@@H](O)[C@H](O)[C@@](C)(CO)C7[C@H](O)C[C@@]6(C)[C@]4(C)CC5)[C@H](O)[C@@H](O)[C@@H]3O)O[C@@H]2CO)[C@H](O)[C@H](O)[C@H]1O (some centres undefined),–,–,0.345% [at 11.6 µM]
COc1cccc(Cn2ncc3c4sc(S(C)=O)cc4n(C)c3c2=O)c1 (centres undefined),inactive,–,–
CCCC1=CC2=C(CO1)C(=O)C(C)(O)C(OC(=O)c1c(C)cc(OC)cc1O)C2 (centres undefined),inactive,–,–
CO[C@H]1c2cc(C(C)C)c(O)c(O)c2[C@@]23CCCC(C)(C)C2[C@@H]1OC3=O (some centres undefined),inactive,–,–
C=C1CCC2C(C)(C)CC(O)CC2(C)C1CCC(C)CCOC(=O)CCC(=O)O (centres undefined),inactive,–,–
CC(=O)O[C@@H](C[C@@H]1C=C(C)C(=O)O1)[C@H](C)[C@H]1CCC2[C@@]3(C)CC[C@H](O[C@@H]4O[C@H](CO)[C@@H](O)[C@H](O)[C@H]4O[C@@H]4O[C@@H](C)[C@H](O)[C@@H](O)[C@H]4O)C(C)(C)C3CC[C@@]2(C)[C@@]12COC(=O)C2 (some centres undefined),–,–,-7.53% [at 11.6 µM]
CC1CC2(O)OC(=O)C3=C2C(CCC3)[C@@]12C[C@@H](c1ccoc1)OC2=O (some centres undefined),inactive,–,–
COc1cc(C(=O)OCC2=CCC3C(C(=O)O)=COC(O[C@@H]4O[C@H](CO)[C@@H](O)[C@H](O)[C@H]4O)C23)ccc1O (some centres undefined),inactive,–,–
CC(=O)O[C@H]1[C@H](O[C@H]2CC[C@]34C[C@]35CC[C@]3(C)[C@@H]([C@@]6(C)CC[C@@H](C(C)(C)O)O6)[C@@H](O)C[C@@]3(C)[C@@H]5C[C@H](O[C@@H]3O[C@H](CO)[C@@H](O)[C@H](O)[C@H]3O)[C@H]4C2(C)C)OC[C@@H](OC(C)=O)[C@@H]1O,inactive,–,–
CC(C)[C@@H](C(=O)O)N1Cc2c(cc(O)c3c2O[C@]2(C3)[C@H](C)CCC3C(C)(C)[C@H](O)[C@H](O)C[C@@]32C)C1=O (some centres undefined),inactive,–,–
C/C=C/C=C/[C@@H]1O[C@](O)([C@H](CC)C(=O)NC/C=C/C=C(\C)[C@@H](OC)[C@@H](C)[C@@H]2O[C@H](/C=C/C=C/C=C(\C)C(=O)c3c(O)ccn(C)c3=O)[C@H](O)[C@@H]2O)[C@H](O)[C@H](O)C1(C)C,–,inactive [at 11.6 µM],–
CCCCC(=O)N1c2ccccc2NC2=C(C(=O)CCC2)C1c1ccccc1Cl (centres undefined),inactive,–,–
CC(C)(O)C(O)C(=O)OCc1ccc(O[C@@H]2O[C@H](CO)[C@@H](O)[C@H](O)[C@H]2O)cc1 (some centres undefined),inactive,–,–
COc1cc(C)c(C(=O)NC2C(C)OC(OC3CCC(C)C4C3C=C(C)C3/C(C)=C\CC/C(C)=C/C5(C)C=C(C(=O)O)C(C)CC56OC(=O)/C(=C(\O)C34C)C6=O)C(O)C2(C)O)c(O)c1 (centres undefined),–,inactive [at 11.6 µM],–
CC1=C2C[C@@]3(C)[C@@H](CCC[C@@H]3C)C[C@@]2(O)OC1=O,inactive,–,–
C/C=C1/CC2C(=O)Nc3cc(O)c(OC)cc3C(=O)N2C1 (centres undefined),inactive,–,–
CC(=O)NC(Cc1ccccc1)C(=O)NC(C(=O)O)C(C)C (stereo not drawn) (Ac-Phe-Val-OH; configuration not given here),inactive,–,–
COc1ccc(C2(O)c3ccccc3NC(=O)C2OC)cc1 (centres undefined),inactive,–,–
Cc1oc(S(=O)(=O)N2CCCCC2)cc1NC(=O)Nc1ccccc1,inactive,–,–
